Bioassay records deposited in PubChem BioAssay by National Center for Advancing Translational Sciences (NCATS).
p53 reactivation = re-activators of mutant p53 | H1299 p53-A138V BP100-luciferase reporter, luminescence, 24 h | Potency, µM (series often up to 92.2 µM), usual class: activators | 320,000 tested, 0.063% active; note: nearly all actives have a fitted effect of over 45% in size
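p53-null H1299 cells stably carrying temperature-sensitive p53-A138V and a BP100-luciferase reporter were pinned with compounds (4-point, 1:5 series) and held 24 hrs at 37 deg C. Luminescence was read 10 min after detection reagent.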
RORg inh = blocks mouse ROR gamma transcriptional activity. P51450. Drosophila S2 Gal4-RORgamma UAS-luciferase reporter, 20 h. Potency, µM (highest dose often 53.6 µM), most hits filed as inhibitors. 310,000 tested, 5.4% active. AID 2551; note: nearly all actives have a fitted effect of over 60% in size
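Stably transfected Drosophila Schneider cells are the test system, with ROR gamma fused to Gal4 and luciferase under UAS control; luminescence is read after 20 hr of 700 uM copper sulfate induction at ambient temperature.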
CtBP-E1A inh = CtBP/E1A binding inhibition | AlphaScreen GST-E1A/His-CtBP binding, 1536-well; active compounds read low | AID 651724 | activity change, % (test concentration not listed) | 340,000 tested, 0.49% active; in the data active = activity change below about -65%; inconclusive = mostly about -30% to -63%
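In 5 uL wells, 23 nL compound meets equimolar GST-E1A and His-CtBP (5X stock 125 nM each) for 2 h, 37 °C. Beads (5X, 50 ug/mL) then 1 h, 37 °C, dark.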
Six1-Eya2 blk = inhibitors of human Six1/Eya2 interaction. Q15475+O00167. AlphaScreen GST-Six1/His-Eya2 binding, biochemical; active compounds read low. activity change, % (test concentration not listed). 360,000 tested, 0.56% active. AID 651725; in the data active = activity change below about -65%; inconclusive = mostly about -30% to -63%
Target sequence (O00167 whole entry, looked up): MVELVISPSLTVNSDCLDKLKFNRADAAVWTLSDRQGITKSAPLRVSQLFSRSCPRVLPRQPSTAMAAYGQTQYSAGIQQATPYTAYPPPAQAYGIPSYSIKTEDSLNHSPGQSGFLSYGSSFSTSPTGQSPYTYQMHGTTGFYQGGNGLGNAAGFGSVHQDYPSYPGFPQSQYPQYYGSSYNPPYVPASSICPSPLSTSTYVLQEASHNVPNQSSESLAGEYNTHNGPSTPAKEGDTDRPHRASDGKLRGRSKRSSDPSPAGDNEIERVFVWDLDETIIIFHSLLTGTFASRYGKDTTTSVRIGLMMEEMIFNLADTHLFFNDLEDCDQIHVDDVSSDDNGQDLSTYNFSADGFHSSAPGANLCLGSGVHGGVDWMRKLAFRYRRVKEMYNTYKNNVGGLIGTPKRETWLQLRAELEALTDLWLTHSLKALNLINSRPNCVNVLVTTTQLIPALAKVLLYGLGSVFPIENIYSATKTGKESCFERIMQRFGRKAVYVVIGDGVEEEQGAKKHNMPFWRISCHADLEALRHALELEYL
Target sequence (Q15475 whole entry, looked up): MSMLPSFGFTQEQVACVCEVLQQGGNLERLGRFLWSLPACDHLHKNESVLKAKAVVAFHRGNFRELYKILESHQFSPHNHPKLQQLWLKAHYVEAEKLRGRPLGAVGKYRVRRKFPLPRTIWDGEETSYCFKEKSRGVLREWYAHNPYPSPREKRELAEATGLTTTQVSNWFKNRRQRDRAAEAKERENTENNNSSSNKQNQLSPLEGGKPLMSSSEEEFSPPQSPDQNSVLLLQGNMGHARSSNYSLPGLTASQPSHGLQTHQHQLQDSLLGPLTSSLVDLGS
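GST-Six1 + His-Eya2 (5X stock: 250/500 nM); Tris pH 8.0, 300 mM NaCl, 0.05% BSA, 0.02% Tween 20; GSH donor/Ni acceptor beads; 1 h 37 °C dark; AlphaScreen readout.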
Gal4-VP16 FLuc = inhibits Gal4-VP16 luciferase reporter, ROR gamma counter-screen | Drosophila S2 Gal4-VP16 UAS-luciferase, luminescence, 20 h | Potency, µM (titrated, usually from 53.6 µM), hits mostly inhibitors | 310,000 tested, 3.5% active | AID 2546;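 note: Gal4-VP16 expression switched on by copper sulfate through the metallothionein promoter; nearly all actives have a fitted effect of over 50% in size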
Of the large screens only hits and unclear results are named; the others gave an inactive call. Compounds with a hit are over-represented: about 5.4% of the library has one in this group of screens. Unless noted, calls come from the whole dose curve; as a rule, active = well fitted curve in the direction sought with a large enough effect; inconclusive = small, poorly fitted or top-dose-only effect, or another doubt; inactive = no such curve, though single readings can be large; an effect the other way counts as inactive or inconclusive.

COc1ccc(S(=O)(=O)Nc2cc(C)c(O)cc2C(C)C)cc1	RORg inh inconclusive
COC(=O)c1cnn(-c2ccccc2)c1/C=N/NC(=S)Nc1ccc(Cl)cc1	RORg inh 0.45µM, Gal4-VP16 FLuc 2µM
O=C(c1ccc(Cl)cc1)c1ccc(OCC(=O)N2CCOCC2)cc1	RORg inh inconclusive, Gal4-VP16 FLuc 11.2µM
CCCn1c(N)c(C(=S)NC(=O)C2CC2)c(=O)n(C)c1=O	RORg inh 3.5µM, Gal4-VP16 FLuc 4µM
Cc1cc(C(=O)N/N=C/c2cc(Br)cc([N+](=O)[O-])c2O)c2ccccc2n1	RORg inh 2µM, CtBP-E1A inh -94, Six1-Eya2 blk -87, Gal4-VP16 FLuc 3.2µM
COc1ccccc1NC(=O)c1coc(=O)c(Br)c1	p53 reactivation inconclusive
O=C(Nc1nccs1)c1ccc(S(=O)(=O)NCC2CCCCC2)cc1	RORg inh 11.2µM
NC(N)=Nc1nc2cc([N+](=O)[O-])ccc2o1	none
COc1cc2c(cc1NC(=O)COC(=O)CNS(=O)(=O)c1ccc(C)cc1)oc1ccccc12	p53 reactivation inconclusive, RORg inh 11µM, Gal4-VP16 FLuc 4µM
Cc1ccc2nc(-c3ccc(NC(=O)C(C)N4C(=O)c5ccccc5C4=O)cc3)sc2c1 (stereo unspecified)	p53 reactivation inconclusive
O=c1[nH][nH]c(-c2ccccc2)c1C=Nc1ccc(OC(F)(F)F)cc1	RORg inh inconclusive (no result: CtBP-E1A inh)
COc1ccc(C)cc1NC(=O)NNC(=O)C1CCC(C(C)(C)C)CC1 (stereo unspecified)	none
CC(/C=C/c1ccc(N(C)C)cc1)=N\N=C1\NC(=O)CC(C(=O)Nc2ccccc2)S1 (stereo unspecified)	RORg inh 2.2µM, Six1-Eya2 blk inconclusive, Gal4-VP16 FLuc 3.5µM
O=C1OCCC1Sc1nc2cc(Cl)ccc2n1Cc1ccccc1 (stereo unspecified)	RORg inh 13µM, Gal4-VP16 FLuc inconclusive
O=C(O)COc1ccc(/C=N/NC(=O)COc2nsnc2N2CCOCC2)cc1	none
Cn1ccc(C(=O)Nc2sc3c(c2C(N)=O)CCCCC3)n1	RORg inh inconclusive, Gal4-VP16 FLuc inconclusive
COc1ccc(-c2nc(CSCC(=O)NCCCN3CCCC3=O)c(C)o2)cc1	Gal4-VP16 FLuc 11µM
Cc1onc(-c2ccccc2)c1C(=O)N/N=C/c1cc(Br)c(Br)o1	RORg inh 7.1µM, Gal4-VP16 FLuc 10µM
Cc1ccccc1-n1c(C)nc2ccccc21	RORg inh 11.2µM
COc1ccc(/C=N/Nc2nnc(C)n2N)cc1OC(C)=O	RORg inh inconclusive, Gal4-VP16 FLuc inconclusive
COc1ccc(C(=O)NC(=S)NNC(=O)c2ccccc2C)cc1	none (no result: p53 reactivation, RORg inh, Gal4-VP16 FLuc)
Cc1ccc(C(O)c2nc3ccccc3n2C(C)C)cc1 (stereo unspecified)	RORg inh inconclusive
COc1ccc(-c2c(C)[nH]n3c(=O)c(Cc4ccccc4)c(C)nc23)cc1OC	RORg inh 3.5µM, CtBP-E1A inh inconclusive, Six1-Eya2 blk -67, Gal4-VP16 FLuc inconclusive
Cc1cccc(-n2cnc3c(c2=O)c2nc4ccccc4nc2n3Cc2ccco2)c1	RORg inh inconclusive
CC(C)c1ccc(-c2nnn(CCC(=O)O)n2)cc1	RORg inh 0.4µM, Gal4-VP16 FLuc inconclusive
COc1ccc2oc(=O)c(C(=O)Nc3ccccc3C)cc2c1	RORg inh 0.89µM, Six1-Eya2 blk inconclusive, Gal4-VP16 FLuc inconclusive (no result: p53 reactivation, CtBP-E1A inh)
COC(=O)c1ccc(C(NC(=O)OCc2ccccc2)/C(=C/[C@@H](C)C(=O)NCc2ccc(OC)c(O)c2)c2cccnc2)cc1 (stereo partly specified)	none (no result: p53 reactivation, CtBP-E1A inh, Six1-Eya2 blk)
COC(=O)C1=C(C)N(Cc2ccc(OC)cc2)C(=O)C1	RORg inh inconclusive, Gal4-VP16 FLuc inconclusive
COc1ccc(-c2nnc(NC(=O)C3=COCCO3)o2)cc1	RORg inh 3.5µM, Gal4-VP16 FLuc 2.8µM
COc1ccc(-c2nc(N)ncc2-c2ccccc2)c(O)c1	none
COc1ccc2nc(C)cc(SCC(=O)N/N=C/c3cccc4ccccc34)c2c1	RORg inh 11µM
Cc1cc(S(=O)(=O)c2ccc([N+](=O)[O-])cn2)ccc1Br	none (no result: p53 reactivation, RORg inh, Gal4-VP16 FLuc)
O=C(CC(=O)c1ccccc1)Nc1cc(C(F)(F)F)ccc1Cl	RORg inh inconclusive, Gal4-VP16 FLuc inconclusive
O=C(Cc1cccs1)Nc1ccccc1-c1nc2ccccc2[nH]1	none
CCOC(=O)C(C)On1c(-n2nc(C)cc2C)nc2ccccc2c1=O (stereo unspecified)	RORg inh 2.5µM, Gal4-VP16 FLuc 6.3µM
CC(=O)OCC1OC(Oc2cc(OC(C)=O)c3c(=O)cc(-c4ccc(OC(C)=O)c(OC(C)=O)c4)oc3c2)C(OC(C)=O)C(OC(C)=O)C1OC(C)=O (stereo unspecified)	RORg inh 25.1µM, Gal4-VP16 FLuc 15.8µM (no result: p53 reactivation, CtBP-E1A inh, Six1-Eya2 blk)
O[C@@H]1CO[C@H]2C1OC[C@@H]2O (stereo partly specified)	none (no result: p53 reactivation, CtBP-E1A inh, Six1-Eya2 blk)
Nc1cc(=O)[nH]c(SCC(=O)NNC(=O)Cc2ccccc2)n1	none
CC(C)N1C/C(=C/c2cccnc2)C(=O)/C(=C/c2cccnc2)C1	RORg inh inconclusive, Gal4-VP16 FLuc inconclusive
CCOc1ccccc1N1CCN(Cc2cccc(OC)c2O)CC1	none
O=C(Nc1nc(-c2ccccn2)cs1)c1ncc(Cl)c(Cl)c1Cl	RORg inh 6.31µM, CtBP-E1A inh -74.5, Six1-Eya2 blk inconclusive, Gal4-VP16 FLuc 10µM
CC(=O)Nc1ccc2c(COC(=O)[C@H](C)N3C(=O)C4CCCCC4C3=O)cc(=O)oc2c1 (stereo partly specified)	none
COc1cccc(C=NNc2nnc(NN=Cc3cccc(OC)c3OC)c3ccccc23)c1OC	CtBP-E1A inh -86.4, Six1-Eya2 blk -78.4 (no result: p53 reactivation, RORg inh, Gal4-VP16 FLuc)
O=C1C(=O)N(Cc2cccnc2)C(c2ccccn2)/C1=C(/O)c1ccccc1 (stereo unspecified)	RORg inh 0.45µM
CCOc1ccc(C(C)NC(=S)NC2CCCCC2)cc1OCC (stereo unspecified)	RORg inh 7.1µM, Gal4-VP16 FLuc 14µM
c1ccc2c(c1)CCN(c1ncnc3c1[nH]c1ccccc13)C2	RORg inh 12.6µM, Gal4-VP16 FLuc 6.31µM
C=CCOc1ccc(/C=N\NC(N)=S)cc1	none (no result: CtBP-E1A inh)
O=C(/C=C/c1ccco1)NC(=S)Nc1cc(-c2nc3ccccc3s2)ccc1Cl	p53 reactivation inconclusive, RORg inh 0.63µM, Gal4-VP16 FLuc 1µM
O=C1C([N+](=O)[O-])=C(O)c2cccc3cccc1c23	RORg inh inconclusive, Gal4-VP16 FLuc 18µM (no result: CtBP-E1A inh, Six1-Eya2 blk)
COc1ccc(Nc2nnc(-c3ccc(O)cc3)c3ccccc23)cc1	Six1-Eya2 blk inconclusive
O=C(N/N=C/c1cc([N+](=O)[O-])ccc1Cl)c1cc(-c2ccccc2)nc2ccccc12	none
